“And” between values parts separate entries of the source, which are not always exact repeats. Equal values may be shown once. The source made the active and inactive calls. Unless noted, how the calls were made is not given here.
Assay: LFS_MB_2R medulloblastoma cell growth inhibition, synergistic combos for chromothripsis tumors, cisplatin combos (AID 1671457);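 further: cells exposed to compound for four days before readout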
Conditions: LFS_MB_2R medulloblastoma cells, measured here: combination with cisplatin, at 5 µM, stronger effect = higher value

Row | SMILES | inhibition
1 | CCOC(=O)NCCCC(=O)NCCc1ccccc1 | -15.4% and -22.8%
2 | C[C@@]1(c2nc3c(C(N)=O)cccc3[nH]2)CCCN1 | -13.3% and -26.2%
3 | O=C(NCC1(c2nc(-c3ccccc3)cs2)CCOCC1)c1cccc(-c2noc(C(F)(F)F)n2)c1 | -55.5% and 22.9%

Assay: MDA-MB-436 breast carcinoma cell growth inhibition, synergistic combos for chromothripsis tumors, BGB or cisplatin combos (AID 1671458);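 further: cells exposed for 96 hours; 0% = vehicle DMSO and 100% = killing by high DMSO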
Conditions: MDA-MB-436 breast carcinoma growth inhibition, drug combinations; at 0.5 µM; stronger effect = higher value

Row | SMILES | inhibition
4 | CCOC(=O)NCCCC(=O)NCCc1ccccc1 | -30.7% (inactive) and -10.1% (inactive)
5 | C[C@@]1(c2nc3c(C(N)=O)cccc3[nH]2)CCCN1 | 4.59% (inactive) and -23.4% (inactive)
6 | O=C(NCC1(c2nc(-c3ccccc3)cs2)CCOCC1)c1cccc(-c2noc(C(F)(F)F)n2)c1 | -6.26% (inactive) and 2.54% (inactive)

Same assay, conditions: MDA-MB-436 breast carcinoma growth inhibition, drug combinations; measured here: BGB combination; at 0.5 µM; stronger effect = higher value

Row | SMILES | inhibition
7 | CCOC(=O)NCCCC(=O)NCCc1ccccc1 | -24.7% and -2.6%
8 | C[C@@]1(c2nc3c(C(N)=O)cccc3[nH]2)CCCN1 | -1.87% and -40.7%
9 | O=C(NCC1(c2nc(-c3ccccc3)cs2)CCOCC1)c1cccc(-c2noc(C(F)(F)F)n2)c1 | -4.1% and 0.779%

Same assay, conditions: MDA-MB-436 breast carcinoma growth inhibition, drug combinations; measured here: BGB combination; at 5 µM; stronger effect = higher value

Row | SMILES | inhibition
10 | CCOC(=O)NCCCC(=O)NCCc1ccccc1 | -6.13% and -14.1%
11 | C[C@@]1(c2nc3c(C(N)=O)cccc3[nH]2)CCCN1 | 2.42% and -13.4%
12 | O=C(NCC1(c2nc(-c3ccccc3)cs2)CCOCC1)c1cccc(-c2noc(C(F)(F)F)n2)c1 | -10.4% and -5.25%

Same assay, conditions: MDA-MB-436 breast carcinoma growth inhibition, drug combinations; measured here: cisplatin combination; at 0.5 µM; stronger effect = higher value

Row | SMILES | inhibition
13 | CCOC(=O)NCCCC(=O)NCCc1ccccc1 | -47% and -19.2%
14 | C[C@@]1(c2nc3c(C(N)=O)cccc3[nH]2)CCCN1 | -2.04% and -27.9%
15 | O=C(NCC1(c2nc(-c3ccccc3)cs2)CCOCC1)c1cccc(-c2noc(C(F)(F)F)n2)c1 | -10.7% and 8.48%

Same assay, conditions: MDA-MB-436 breast carcinoma growth inhibition, drug combinations; measured here: cisplatin combination; at 5 µM; stronger effect = higher value

Row | SMILES | inhibition
16 | CCOC(=O)NCCCC(=O)NCCc1ccccc1 | -39.2% and -16.3%
17 | C[C@@]1(c2nc3c(C(N)=O)cccc3[nH]2)CCCN1 | -0.972% and -36.3%
18 | O=C(NCC1(c2nc(-c3ccccc3)cs2)CCOCC1)c1cccc(-c2noc(C(F)(F)F)n2)c1 | -13.8% and 11%

Assay: UWB1.289_BRCA1 ovarian cancer growth, cell-based, BGB or cisplatin combinations (AID 1671459; in the data active means inhibition above about 80%)
Conditions: UWB1.289 BRCA1 ovarian carcinoma, drug combinations, BGB combination, concentration series, at 5 µM, stronger effect = higher value

Row | SMILES | inhibition
19 | CCOC(=O)NCCCC(=O)NCCc1ccccc1 | -32.5% and 1.48%
20 | C[C@@]1(c2nc3c(C(N)=O)cccc3[nH]2)CCCN1 | -24.7% and -7.53%
21 | O=C(NCC1(c2nc(-c3ccccc3)cs2)CCOCC1)c1cccc(-c2noc(C(F)(F)F)n2)c1 | -15.2% and 14.2%

Same assay, conditions: UWB1.289 BRCA1 ovarian carcinoma, drug combinations, at 0.5 µM, stronger effect = higher value

Row | SMILES | inhibition
22 | CCOC(=O)NCCCC(=O)NCCc1ccccc1 | -24.6% (inactive) and -10.6% (inactive)
23 | C[C@@]1(c2nc3c(C(N)=O)cccc3[nH]2)CCCN1 | -10.7% (inactive) and -7.52% (inactive)
24 | O=C(NCC1(c2nc(-c3ccccc3)cs2)CCOCC1)c1cccc(-c2noc(C(F)(F)F)n2)c1 | -10.2% (inactive) and 7.86% (inactive)
